{
  "source": "PubChem BioAssay AID720519",
  "about": "(National Center for Advancing Translational Sciences (NCATS), 2013)",
  "note": "Records with an inconclusive call do not appear. A call without a number means that no potency is given here. Active and inactive are the calls of the source. Calls follow the shape of the dose curve; as a rule, active = well fitted activation curve with a large enough effect; inconclusive = small, poorly fitted or top-dose-only effect; inactive = flat fitted curve, though single readings scatter. Potency is read from the fitted curve at half-maximal effect.",
  "data": [
    {"experiment": "qHTS for Inhibitors of Cell Surface uPA Generation: Confirmatory Assay for Cherry-picked Compounds", "settings": "cell surface uPA activity generation, qHTS confirmation; series mostly up to 115 µM", "from_the_text": "The overall objective of this project is to perform a quantitative high throughput screen (qHTS) to identify novel compounds that inhibit the generation of cell surface urokinase activity. The urokinase plasminogen activator (uPA) is one of the two primary endogenous systems that mediate plasminogen activation into plasmin. Members of this system, including uPA and its receptor (uPAR), are overexpressed in several malignant tumors. This system plays a major role in adhesion, migration, invasion and metastasis of cancer cells. Small molecule inhibitors of the uPA system will serve as probes to understand the molecular mechanisms of the uPA cascade and better understanding the micro-environmental circumstances that facilitate the activation of plasminogen by uPA, and finally may provide novel candidate agents for anticancer drug therapy.\n[…] […] Upon inhibition of the uPA activation cascade, the subsequent cell surface uPA activity-dependent translocation of LF into the cytoplasm is inhibited. ATP-Lite is used to measure intracellular ATP concentrations (measure cell viability) which remain increased if LF entry into the cytoplasm is inhibited. This validation assay was performed using a small set of cherry picked compounds. Activation of cell viability (increase in luminescence signal) due to inhibition of the cell surface uPA generation is the desired outcome of this assay.\nNIH Chemical Genomics Center [NCGC]\nNIH Molecular Libraries Probe Centers Network [MLPCN]\nAssay Submitter (PI): Thomas Bugge, National Institute of Dental and Craniofacial Research, NIH\nCultured RAW 264.7 were dispensed into 1536-well clear bottom, white walled tissue culture plates at a density of 4000 cells/well and were incubated overnight (12-16 h) at 37 C in a 5% CO2 incubator. Serially diluted compounds (1:5 dilution) in 23 nl DMSO were added to cells (0.0024 uM to 3.83 uM final concentration). […] Compound and reagent-treated plates were incubated for 24 h at 37 C in a 5% CO2 incubator. Three microliter of PerkinElmer ATPlite was then added to each well and luminescence was detected using the PerkinElmer ViewLux plate reader for a 5 sec exposure.", "values": [
      {"smiles": "O=C(NC(=S)Nc1c(F)cc(F)cc1Br)c1ccc2c(c1)OCCO2", "Potency": "inactive"},
      {"smiles": "COc1cccc(CN(C)C(=O)c2cc(S(=O)(=O)N3CCCC3)ccc2C)c1OC", "Potency": "inactive"},
      {"smiles": "N#C/C(N=Nc1ccccc1O)=N\\Nc1ccccc1O", "Potency": "inactive"},
      {"smiles": "Cc1nc(NC(=O)COC(=O)CCc2ccccc2)c(Cl)cc1Cl", "Potency": "inactive"},
      {"smiles": "Cc1ccc(N=C2SCCCN2C(=O)c2cccc(N3C(=O)CCC3=O)c2)cc1Cl", "Potency": "inactive"},
      {"smiles": "COc1ccccc1NC(=O)COc1ccc(C(=O)NCc2ccccc2)cc1OC", "Potency": "inactive"},
      {"smiles": "CC(NC(=O)NC1CCCCC1)C(c1cccs1)N1CCN(C)CC1", "note": "(stereo not given)", "Potency": "inactive"},
      {"smiles": "O=C(COc1cc2oc(=O)cc(-c3ccccc3)c2cc1Cl)NC(Cc1c[nH]c2ccc(O)cc12)C(=O)O", "note": "(stereo not given)", "Potency": "inactive"},
      {"smiles": "CC(=O)Nc1sc(C)c(C)c1C(=O)OCC(=O)NC(C)c1ccccc1", "note": "(stereo not given)", "Potency": "inactive"},
      {"smiles": "COc1ccc(N(CN2C(=O)c3ccccc3C2=O)C(=O)C(C)C)cc1", "Potency": "inactive"},
      {"smiles": "O=C(COC(=O)c1ccc2ncsc2c1)NCc1cccc(Cl)c1", "Potency": "inactive"},
      {"smiles": "CC1CS(=O)(=O)CCN1N=Cc1ccc([N+](=O)[O-])o1", "note": "(stereo not given)", "Potency": "inactive"},
      {"smiles": "CC(C)C(NC(=O)Cc1ccccc1)C(=O)N1CCN(c2cccc(Cl)c2)CC1", "note": "(stereo not given)", "Potency": "inactive"},
      {"smiles": "COc1ccc([C@@H]2[C@@H]3C(=O)N(C(C)(C)C)C(=O)[C@@H]3[C@]3(C)C(=O)N(c4cccc(Cl)c4)C(=O)N23)cc1", "Potency": "inactive"},
      {"smiles": "O=[N+]([O-])c1ccc(SCc2ccncc2)nc1", "Potency": "inactive"},
      {"smiles": "O=C(c1ccccn1)C1CCCN(Cc2cn[nH]c2-c2cc3ccccc3o2)C1", "note": "(stereo not given)", "Potency": "inactive"},
      {"smiles": "C[C@@H](NC(=O)c1nc[nH]c1C(=O)NCc1ccc(CNC(=O)OC(C)(C)C)cc1)c1ccccc1", "Potency": "inactive"},
      {"smiles": "Cc1noc(C)c1COc1ccc(C(=O)O)cc1", "Potency": "inactive"},
      {"smiles": "Cc1ccc(/C=C/C(=O)O)cc1S(=O)(=O)N1CCc2ccccc21", "Potency": "inactive"},
      {"smiles": "COc1ccc(NC(=O)Nc2nnc(N3CCCCC3C)s2)cc1OC", "note": "(stereo not given)", "Potency": "inactive"},
      {"smiles": "C/C(=N\\NC(=S)NC(C)C)c1ccc(Cl)s1", "Potency": "inactive"},
      {"smiles": "COc1ccc(S(=O)(=O)c2c(O)c3ccc(C(=O)Nc4ccccc4)cc3[nH]c2=O)cc1", "Potency": "inactive"},
      {"smiles": "COc1ccc2c(c1)c1nnc(SCC(=O)Nc3ccccc3F)nc1n2C", "Potency": "inactive"},
      {"smiles": "CCN(CC)S(=O)(=O)c1ccc(NC(=S)Nc2ccc(F)cc2)cc1", "Potency": "inactive"},
      {"smiles": "CC(=O)N1CCN(C(=O)CSc2cc(C)c(Br)cc2C)CC1", "Potency": "inactive"},
      {"smiles": "CCOC(=O)CN1C(=O)N[C@@H](c2ccco2)C(C(=O)OC)=C1C", "Potency": "inactive"},
      {"smiles": "O=C1[C@H]2[C@@H](c3ccc(F)cc3)N3C(=O)N(c4cccc(F)c4)C(=O)[C@@]3(Cc3ccc(Cl)cc3)[C@H]2C(=O)N1C1CCCCC1", "Potency": "inactive"},
      {"smiles": "COCCCN1CC23C=CC(O2)C(C(=O)O)C3C1=O", "note": "(stereo not given)", "Potency": "inactive"},
      {"smiles": "COc1cc(/C=N/NC(=O)c2ccncc2)ccc1O", "Potency": "inactive"},
      {"smiles": "O=[N+]([O-])c1cccc(-c2noc(-c3cccs3)n2)c1", "Potency": "inactive"},
      {"smiles": "Cc1ccc(OCc2cc(C(=O)N(C)Cc3cc(C4CC4)n[nH]3)no2)cc1C", "Potency": "inactive"},
      {"smiles": "COc1ccccc1CN1CC(C(=O)NCc2cccc(C)n2)CCC1=O", "note": "(stereo not given)", "Potency": "inactive"},
      {"smiles": "O=C(COC(=O)Cn1cnc2ccccc21)NCc1ccc(F)cc1", "Potency": "inactive"},
      {"smiles": "O=C(Cc1ccccc1)Nc1ccc(NC(=O)c2ccccc2)c(Cl)c1", "Potency": "inactive"},
      {"smiles": "COc1ccc(NS(=O)(=O)c2c(C)n(C)c(=O)n(C)c2=O)cc1OC", "Potency": "inactive"},
      {"smiles": "CCCNC(=O)COc1coc(CN2CCN(c3ccccc3OC)CC2)cc1=O", "Potency": "inactive"},
      {"smiles": "Cc1ccc(-n2cccc2C(=O)NS(=O)(=O)c2ccc(C)cc2)cc1", "Potency": "inactive"},
      {"smiles": "c1ccc(C2[C@H]3CN(Cc4cccnc4)[C@H](c4ccccc4)C34CC2(c2ccccc2)C4)cc1", "note": "(stereo not given in full)", "Potency": "inactive"},
      {"smiles": "Cc1ccccc1C(=O)Nc1ccccc1N1CCCCC1", "Potency": "inactive"},
      {"smiles": "CC(C)C1Oc2ccccc2N(CC(=O)NC2CCCCC2)C1=O", "note": "(stereo not given)", "Potency": "32.9 µM (active)"}
    ]}
  ]
}
